Measured values taken from the supplement of paper PMC6411743.
± gives the standard deviation of the averaged measurements. Targets with the largest changes are over-represented here; the source holds about 6,500 in all.

Compound: Nc1ncnc2c1ncn2[C@@H]1O[C@H](COP(=O)(O)OP(=O)(O)OP(=O)(O)O)[C@@H](O)[C@H]1O [adenosine triphosphate]
Test: NP40-soluble protein abundance relative to vehicle (solubility fold change) (ratio); higher = more soluble protein in presence of ATP
In short: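 Jurkat crude lysate (Dounce-homogenised) was treated with eight concentrations from 0.1 to 10 mM for 10 min at room temperature, then 3 min at 37 °C. It was solubilised with 0.8% NP40 and benzonase (60 min, 4 °C) and ultracentrifuged, and the supernatant was TMT-labelled for LC-MS/MS. Intensities were vsn-normalised, and the value is the fold change against the NP40-processed vehicle per replicate, from three independent experiments.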

Chain of UniProt Q96SB4 (Q96SB4 whole entry): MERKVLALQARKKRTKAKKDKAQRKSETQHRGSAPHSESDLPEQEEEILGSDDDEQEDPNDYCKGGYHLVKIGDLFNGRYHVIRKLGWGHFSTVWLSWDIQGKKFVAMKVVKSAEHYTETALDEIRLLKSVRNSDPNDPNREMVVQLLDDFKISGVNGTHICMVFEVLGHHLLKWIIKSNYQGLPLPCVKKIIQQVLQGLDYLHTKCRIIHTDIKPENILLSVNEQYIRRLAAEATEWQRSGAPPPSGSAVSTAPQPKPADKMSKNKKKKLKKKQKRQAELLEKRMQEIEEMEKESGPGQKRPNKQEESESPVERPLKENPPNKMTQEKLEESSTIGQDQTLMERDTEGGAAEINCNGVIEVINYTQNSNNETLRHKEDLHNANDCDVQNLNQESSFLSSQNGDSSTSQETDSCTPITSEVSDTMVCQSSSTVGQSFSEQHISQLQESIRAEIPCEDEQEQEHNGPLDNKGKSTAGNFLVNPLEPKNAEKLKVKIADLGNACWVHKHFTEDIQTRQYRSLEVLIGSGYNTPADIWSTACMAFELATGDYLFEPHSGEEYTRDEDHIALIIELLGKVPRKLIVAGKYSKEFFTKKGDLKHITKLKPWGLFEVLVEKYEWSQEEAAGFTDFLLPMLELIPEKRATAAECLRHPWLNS
Chain of UniProt Q96RS0 (Q96RS0 whole entry): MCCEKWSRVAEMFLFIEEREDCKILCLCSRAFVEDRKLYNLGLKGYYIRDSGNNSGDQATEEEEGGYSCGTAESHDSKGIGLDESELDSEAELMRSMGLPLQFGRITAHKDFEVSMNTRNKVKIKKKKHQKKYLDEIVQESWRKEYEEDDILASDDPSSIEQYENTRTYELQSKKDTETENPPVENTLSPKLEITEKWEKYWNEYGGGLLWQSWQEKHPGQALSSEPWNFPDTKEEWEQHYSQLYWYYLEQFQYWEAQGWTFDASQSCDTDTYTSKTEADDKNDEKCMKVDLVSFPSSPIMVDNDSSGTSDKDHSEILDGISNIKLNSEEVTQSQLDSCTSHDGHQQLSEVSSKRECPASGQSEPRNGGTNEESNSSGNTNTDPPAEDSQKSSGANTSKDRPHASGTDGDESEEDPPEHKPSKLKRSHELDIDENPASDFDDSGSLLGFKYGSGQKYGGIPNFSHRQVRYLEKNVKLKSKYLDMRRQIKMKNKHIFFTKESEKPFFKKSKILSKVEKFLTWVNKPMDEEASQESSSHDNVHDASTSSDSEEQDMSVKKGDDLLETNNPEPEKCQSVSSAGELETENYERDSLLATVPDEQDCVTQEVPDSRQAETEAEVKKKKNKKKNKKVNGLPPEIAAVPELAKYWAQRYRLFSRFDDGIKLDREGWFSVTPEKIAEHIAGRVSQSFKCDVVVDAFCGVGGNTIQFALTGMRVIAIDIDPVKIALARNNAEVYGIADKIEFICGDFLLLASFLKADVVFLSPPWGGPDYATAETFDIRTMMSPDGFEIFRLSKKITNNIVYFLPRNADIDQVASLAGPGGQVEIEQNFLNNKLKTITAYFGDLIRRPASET
Chain of UniProt Q96AT9 (Q96AT9 whole entry): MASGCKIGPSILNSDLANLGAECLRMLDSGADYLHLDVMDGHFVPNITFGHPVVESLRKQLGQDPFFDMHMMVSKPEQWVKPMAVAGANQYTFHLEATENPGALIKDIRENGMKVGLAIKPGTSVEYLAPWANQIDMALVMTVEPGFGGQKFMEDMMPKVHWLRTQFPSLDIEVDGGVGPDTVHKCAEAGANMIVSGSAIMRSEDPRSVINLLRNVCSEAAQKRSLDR
Chain of UniProt Q9NUL5 (Q9NUL5 whole entry): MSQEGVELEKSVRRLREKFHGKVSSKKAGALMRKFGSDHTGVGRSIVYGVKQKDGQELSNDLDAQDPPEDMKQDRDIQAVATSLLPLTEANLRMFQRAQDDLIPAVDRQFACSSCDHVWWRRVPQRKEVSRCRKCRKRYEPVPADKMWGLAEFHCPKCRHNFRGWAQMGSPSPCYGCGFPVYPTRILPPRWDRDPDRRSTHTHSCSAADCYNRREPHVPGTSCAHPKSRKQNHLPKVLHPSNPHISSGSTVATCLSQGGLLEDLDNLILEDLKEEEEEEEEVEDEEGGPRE
Chain of UniProt Q99653 (Q99653 whole entry): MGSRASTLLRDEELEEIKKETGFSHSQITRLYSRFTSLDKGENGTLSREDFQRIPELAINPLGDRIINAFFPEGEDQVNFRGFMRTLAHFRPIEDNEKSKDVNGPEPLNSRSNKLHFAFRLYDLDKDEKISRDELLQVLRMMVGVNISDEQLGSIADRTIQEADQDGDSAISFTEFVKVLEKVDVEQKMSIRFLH
Chain of UniProt Q9BXR0 (Q9BXR0 whole entry): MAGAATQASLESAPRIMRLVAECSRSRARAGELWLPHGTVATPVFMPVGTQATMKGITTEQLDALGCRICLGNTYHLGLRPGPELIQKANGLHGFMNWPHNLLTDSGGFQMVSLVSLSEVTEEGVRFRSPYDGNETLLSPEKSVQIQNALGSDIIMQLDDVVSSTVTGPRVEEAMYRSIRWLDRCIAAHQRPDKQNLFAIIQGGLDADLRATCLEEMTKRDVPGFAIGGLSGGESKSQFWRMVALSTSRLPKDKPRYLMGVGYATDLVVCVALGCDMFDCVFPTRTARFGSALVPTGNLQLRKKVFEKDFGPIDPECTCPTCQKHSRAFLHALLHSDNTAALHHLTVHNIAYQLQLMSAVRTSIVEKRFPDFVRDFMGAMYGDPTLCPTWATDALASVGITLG
Chain of UniProt Q96JM3 (Q96JM3 whole entry): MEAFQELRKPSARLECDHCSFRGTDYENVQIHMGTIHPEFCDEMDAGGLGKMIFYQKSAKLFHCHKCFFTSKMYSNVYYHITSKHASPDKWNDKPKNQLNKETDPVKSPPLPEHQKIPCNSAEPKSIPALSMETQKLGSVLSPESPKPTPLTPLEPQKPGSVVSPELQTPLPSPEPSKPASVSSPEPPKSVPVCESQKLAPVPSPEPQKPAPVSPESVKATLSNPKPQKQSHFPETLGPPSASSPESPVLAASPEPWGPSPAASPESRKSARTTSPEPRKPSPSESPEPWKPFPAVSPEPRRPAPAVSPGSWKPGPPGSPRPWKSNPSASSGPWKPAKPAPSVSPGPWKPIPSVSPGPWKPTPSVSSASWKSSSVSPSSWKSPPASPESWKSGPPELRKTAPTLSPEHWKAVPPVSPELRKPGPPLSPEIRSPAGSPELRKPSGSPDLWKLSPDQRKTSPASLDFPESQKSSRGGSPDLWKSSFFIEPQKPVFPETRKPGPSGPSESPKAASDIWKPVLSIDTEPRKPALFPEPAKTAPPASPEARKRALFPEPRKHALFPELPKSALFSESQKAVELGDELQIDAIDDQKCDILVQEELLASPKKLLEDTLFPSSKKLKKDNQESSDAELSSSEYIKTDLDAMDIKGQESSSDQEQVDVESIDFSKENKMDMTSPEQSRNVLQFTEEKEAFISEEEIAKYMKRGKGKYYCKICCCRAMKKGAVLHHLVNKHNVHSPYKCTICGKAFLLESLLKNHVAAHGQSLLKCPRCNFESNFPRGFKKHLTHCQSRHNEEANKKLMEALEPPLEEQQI
Chain of UniProt Q96AD5 (Q96AD5 whole entry): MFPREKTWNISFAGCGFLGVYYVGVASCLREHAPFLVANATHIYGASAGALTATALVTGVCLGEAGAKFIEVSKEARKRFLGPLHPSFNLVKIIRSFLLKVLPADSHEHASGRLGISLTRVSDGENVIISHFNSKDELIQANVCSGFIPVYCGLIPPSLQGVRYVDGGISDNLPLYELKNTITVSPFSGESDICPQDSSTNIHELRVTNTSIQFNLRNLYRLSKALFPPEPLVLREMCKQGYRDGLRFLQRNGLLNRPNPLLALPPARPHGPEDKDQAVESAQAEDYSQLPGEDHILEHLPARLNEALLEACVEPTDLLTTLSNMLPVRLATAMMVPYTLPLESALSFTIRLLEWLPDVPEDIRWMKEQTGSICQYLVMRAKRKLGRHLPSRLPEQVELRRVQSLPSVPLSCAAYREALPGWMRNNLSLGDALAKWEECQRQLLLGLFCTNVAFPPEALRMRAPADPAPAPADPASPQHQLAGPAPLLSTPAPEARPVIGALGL
Chain of UniProt Q9NYK6 (Q9NYK6 whole entry): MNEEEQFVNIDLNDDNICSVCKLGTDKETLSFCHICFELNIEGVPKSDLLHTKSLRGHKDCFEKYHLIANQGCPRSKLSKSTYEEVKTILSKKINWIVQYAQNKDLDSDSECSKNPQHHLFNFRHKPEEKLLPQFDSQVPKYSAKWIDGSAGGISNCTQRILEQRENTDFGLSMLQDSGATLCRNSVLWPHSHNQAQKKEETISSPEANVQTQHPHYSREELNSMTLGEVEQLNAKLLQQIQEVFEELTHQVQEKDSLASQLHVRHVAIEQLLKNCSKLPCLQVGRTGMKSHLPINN
Chain of UniProt Q9HDC9 (Q9HDC9 whole entry): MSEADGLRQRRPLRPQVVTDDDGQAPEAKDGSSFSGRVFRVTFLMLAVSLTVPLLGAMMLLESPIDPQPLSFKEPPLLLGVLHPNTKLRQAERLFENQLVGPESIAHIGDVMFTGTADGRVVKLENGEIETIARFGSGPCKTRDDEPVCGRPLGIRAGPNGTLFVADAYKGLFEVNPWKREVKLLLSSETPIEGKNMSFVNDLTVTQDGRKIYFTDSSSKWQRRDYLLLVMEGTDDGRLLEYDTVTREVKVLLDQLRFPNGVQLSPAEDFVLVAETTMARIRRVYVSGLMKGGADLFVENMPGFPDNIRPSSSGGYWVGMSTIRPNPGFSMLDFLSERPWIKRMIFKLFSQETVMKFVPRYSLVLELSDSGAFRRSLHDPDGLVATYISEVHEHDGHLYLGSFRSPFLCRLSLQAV
Chain of UniProt Q9BY49 (Q9BY49 whole entry): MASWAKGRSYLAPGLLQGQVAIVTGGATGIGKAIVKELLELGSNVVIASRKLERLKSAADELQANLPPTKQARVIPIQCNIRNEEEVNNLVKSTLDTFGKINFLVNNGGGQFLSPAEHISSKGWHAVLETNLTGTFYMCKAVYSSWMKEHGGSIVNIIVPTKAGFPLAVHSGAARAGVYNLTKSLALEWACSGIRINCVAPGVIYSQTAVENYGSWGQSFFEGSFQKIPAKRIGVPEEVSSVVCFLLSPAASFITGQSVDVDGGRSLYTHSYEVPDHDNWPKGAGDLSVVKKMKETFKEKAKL

Target	NP40-soluble protein abundance (concentration: 1mM)	NP40-soluble protein abundance (concentration: 2mM)	NP40-soluble protein abundance (concentration: 4mM)	NP40-soluble protein abundance (concentration: 6mM)	NP40-soluble protein abundance (concentration: 8mM)	NP40-soluble protein abundance (concentration: 10mM)
UniProt Q96AQ6|Q96AQ6-2	0.939 ± 0.053	0.927 ± 0.024	0.924 ± 0.028	0.953 ± 0.017	0.895 ± 0.01	0.9264 ± 0.0053
UniProt Q9NVI7-2	1.54 ± 0.05	1.64 ± 0.086	1.8 ± 0.086	1.89 ± 0.29	2.2 ± 0.2	2.35 ± 0.26
DDX18 (UniProt Q9NVP1)	1.21 ± 0.029	1.3 ± 0.024	1.503 ± 0.0076	1.74 ± 0.035	2.07 ± 0.024	2.36 ± 0.16
UniProt Q96T23|Q96T23-2	1.48 ± 0.043	1.62 ± 0.071	1.81 ± 0.041	2 ± 0.1	1.96 ± 0.039	2.13 ± 0.11
TM9SF3 (UniProt Q9HD45)	1.04 ± 0.12	1.03 ± 0.1	1.01 ± 0.079	0.946 ± 0.12	1.05 ± 0.099	1.01 ± 0.097
UniProt Q96QF0|Q96QF0-2	0.996 ± 0.032	0.946 ± 0.021	1.03 ± 0.034	1.001 ± 0.0051	0.994 ± 0.062	0.979 ± 0.078
COG8 (UniProt Q96MW5)	0.938 ± 0.057	0.917 ± 0.029	0.937 ± 0.048	0.898 ± 0.068	0.902 ± 0.06	0.975 ± 0.054
UniProt Q9BRQ0|Q5T171	0.931 ± 0.11	0.887 ± 0.18	0.898 ± 0.15	0.944 ± 0.19	0.865 ± 0.15	0.909 ± 0.29
DDX21 (UniProt Q9NR30)	1.29 ± 0.046	1.42 ± 0.042	1.65 ± 0.098	2.04 ± 0.17	2.53 ± 0.21	3.17 ± 0.13
PNPLA2 (UniProt Q96AD5)	1.04 ± 0.047	1 ± 0.069	1.02 ± 0.064	0.927 ± 0.12	0.994 ± 0.062	1.06 ± 0.1
RPRD1B (UniProt Q9NQG5)	0.969 ± 0.12	0.943 ± 0.039	0.971 ± 0.049	0.993 ± 0.089	1.02 ± 0.034	0.854 ± 0.15
UniProt Q9BXK5|Q9BXK5-4	0.958 ± 0.041	0.97 ± 0.011	0.957 ± 0.028	0.988 ± 0.021	0.926 ± 0.031	0.916 ± 0.052
UniProt Q9HC36	1.11 ± 0.06	1.29 ± 0.068	1.57 ± 0.13	1.8 ± 0.21	2.03 ± 0.2	2.37 ± 0.32
ARGLU1 (UniProt Q9NWB6)	1.72 ± 0.14	1.86 ± 0.18	2.03 ± 0.26	2.27 ± 0.22	2.33 ± 0.28	2.44 ± 0.27
UniProt Q969M3|Q969M3-3	0.981 ± 0.16	0.97 ± 0.19	0.974 ± 0.22	0.987 ± 0.24	0.961 ± 0.19	0.996 ± 0.19
UniProt Q9H0S4|Q9H0S4-2	1.18 ± 0.12	1.23 ± 0.072	1.44 ± 0.03	1.5 ± 0.09	1.79 ± 0.073	1.99 ± 0.11
UniProt Q9NNW7|Q9NNW7-2	1.01 ± 0.04	0.942 ± 0.011	0.983 ± 0.067	0.951 ± 0.02	0.949 ± 0.057	0.958 ± 0.1
UniProt Q99653	0.961 ± 0.041	0.989 ± 0.011	0.983 ± 0.029	0.965 ± 0.054	0.961 ± 0.059	0.931 ± 0.037
RPGR (UniProt Q92834)	1.03 ± 0.099	1.08 ± 0.039	1.05 ± 0.036	1.07 ± 0.067	1.067 ± 0.0066	1.05 ± 0.013
MRPL16 (UniProt Q9NX20)	1.17 ± 0.12	1.08 ± 0.11	1.06 ± 0.16	1.11 ± 0.38	1.08 ± 0.18	0.981 ± 0.14

Target	NP40-soluble protein abundance (concentration: 1mM)	NP40-soluble protein abundance (concentration: 2mM)	NP40-soluble protein abundance (concentration: 4mM)	NP40-soluble protein abundance (concentration: 6mM)	NP40-soluble protein abundance (concentration: 8mM)	NP40-soluble protein abundance (concentration: 10mM)
UniProt Q96JM3	1.02 ± 0.043	1.02 ± 0.042	1.03 ± 0.048	1.12 ± 0.037	1.1 ± 0.039	1.12 ± 0.025
UniProt Q96AT9|Q96AT9-2	1.06 ± 0.092	1.07 ± 0.047	1.06 ± 0.075	1.05 ± 0.073	0.991 ± 0.064	0.993 ± 0.048
QTRT1 (UniProt Q9BXR0)	1.01 ± 0.12	0.995 ± 0.091	1.02 ± 0.049	0.925 ± 0.14	0.994 ± 0.049	0.985 ± 0.051
UniProt Q9BTL3	0.928 ± 0.13	0.882 ± 0.066	0.95 ± 0.059	1 ± 0.11	0.888 ± 0.028	0.869 ± 0.059
TMEM109 (UniProt Q9BVC6)	0.943 ± 0.051	0.962 ± 0.066	0.999 ± 0.082	0.915 ± 0.03	0.955 ± 0.046	0.91 ± 0.074
SRPK1 (UniProt Q96SB4)	1.31 ± 0.091	1.39 ± 0.079	1.5 ± 0.099	1.63 ± 0.12	1.67 ± 0.083	1.74 ± 0.11
UniProt Q9BTX1|Q9BTX1-2|Q9BTX1-5|Q9BTX1-6	1.01 ± 0.076	1.01 ± 0.071	1.03 ± 0.1	0.996 ± 0.13	1.06 ± 0.044	1.08 ± 0.084
PXDN (UniProt Q92626)	1.06 ± 0.1	1.03 ± 0.067	1.09 ± 0.06	1.05 ± 0.049	1.04 ± 0.074	1.06 ± 0.1
UniProt Q9UG63|Q9UG63-2	1.09 ± 0.033	1.15 ± 0.039	1.42 ± 0.019	1.67 ± 0.095	2.16 ± 0.093	2.59 ± 0.25
CCDC124 (UniProt Q96CT7)	1.08 ± 0.15	1.14 ± 0.089	1.3 ± 0.2	1.56 ± 0.2	1.64 ± 0.1	1.96 ± 0.36
UniProt Q9NQW7-3	1.01 ± 0.044	0.994 ± 0.029	0.968 ± 0.044	0.976 ± 0.052	0.991 ± 0.043	0.966 ± 0.036
UniProt Q9HDC9	1.03 ± 0.13	1 ± 0.11	0.936 ± 0.039	0.903 ± 0.13	0.953 ± 0.06	0.953 ± 0.079
IRAK4 (UniProt Q9NWZ3)	1.02 ± 0.042	1.03 ± 0.045	1.01 ± 0.051	0.985 ± 0.057	0.996 ± 0.043	0.988 ± 0.047
MRPL38 (UniProt Q96DV4)	1.04 ± 0.035	0.869 ± 0.076	0.87 ± 0.08	0.925 ± 0.3	0.86 ± 0.15	0.839 ± 0.15
UniProt Q9NUL3-3|Q9NUL3-8|A0A0A0MTD1|E7EPX0|E7EVJ4|F8VPI7|A0A0A0MTC5|E9PH62|Q9NUL3|Q9NUL3-2	0.971 ± 0.048	1.11 ± 0.13	1.02 ± 0.057	1.11 ± 0.15	1.16 ± 0.099	1.3 ± 0.11
ARMC1 (UniProt Q9NVT9)	0.913 ± 0.046	0.946 ± 0.018	0.876 ± 0.024	0.866 ± 0.063	0.881 ± 0.035	0.908 ± 0.029
UniProt Q96CN4|Q96CN4-2	0.985 ± 0.035	1.02 ± 0.061	1.13 ± 0.21	1.1 ± 0.084	1 ± 0.034	1.05 ± 0.059
MRPL17 (UniProt Q9NRX2)	1.08 ± 0.13	0.934 ± 0.14	0.939 ± 0.14	0.916 ± 0.33	0.93 ± 0.21	0.822 ± 0.18
DSCC1 (UniProt Q9BVC3)	1.04 ± 0.038	1.06 ± 0.011	1.03 ± 0.018	1.01 ± 0.021	1.077 ± 0.0062	1.05 ± 0.037
DDX23 (UniProt Q9BUQ8)	1.14 ± 0.052	1.23 ± 0.1	1.38 ± 0.13	1.52 ± 0.21	1.69 ± 0.17	1.81 ± 0.2

Target	NP40-soluble protein abundance (concentration: 1mM)	NP40-soluble protein abundance (concentration: 2mM)	NP40-soluble protein abundance (concentration: 4mM)	NP40-soluble protein abundance (concentration: 6mM)	NP40-soluble protein abundance (concentration: 8mM)	NP40-soluble protein abundance (concentration: 10mM)
IARS2 (UniProt Q9NSE4)	1.04 ± 0.08	1.02 ± 0.075	0.991 ± 0.069	0.977 ± 0.1	1.02 ± 0.056	0.98 ± 0.069
UniProt Q92576|Q92576-2	1.05 ± 0.052	1.07 ± 0.056	1.12 ± 0.051	1.22 ± 0.11	1.2 ± 0.048	1.24 ± 0.073
WDR41 (UniProt Q9HAD4)	1.03 ± 0.026	0.994 ± 0.08	1.08 ± 0.062	1 ± 0.033	1 ± 0.065	1.01 ± 0.043
EIF2AK4 (UniProt Q9P2K8)	1.04 ± 0.096	1.02 ± 0.078	1.02 ± 0.071	0.967 ± 0.073	1.03 ± 0.056	1.03 ± 0.082
PECR (UniProt Q9BY49)	0.965 ± 0.093	0.966 ± 0.037	0.994 ± 0.073	0.984 ± 0.076	1.02 ± 0.053	1.05 ± 0.033
UniProt Q9NYK6|Q9NYK6-3	1.09 ± 0.13	1.02 ± 0.026	1.04 ± 0.011	1.05 ± 0.089	0.99 ± 0.066	1.05 ± 0.026
UniProt Q9UBK8|Q9UBK8-2	0.946 ± 0.042	1.01 ± 0.066	0.941 ± 0.058	0.97 ± 0.068	0.973 ± 0.028	0.978 ± 0.08
PUS7 (UniProt Q96PZ0)	0.969 ± 0.059	0.974 ± 0.057	0.967 ± 0.034	0.941 ± 0.076	0.963 ± 0.03	0.968 ± 0.036
UniProt Q9BZ23|Q9BZ23-3|Q9BZ23-4	0.958 ± 0.079	0.995 ± 0.08	0.937 ± 0.054	0.914 ± 0.05	0.882 ± 0.11	0.91 ± 0.05
UniProt Q96N16|Q96N16-2	1.17 ± 0.24	1.27 ± 0.16	1.28 ± 0.24	1.37 ± 0.19	1.27 ± 0.23	1.36 ± 0.17
UniProt Q9H6R4|Q9H6R4-4|A0A0A0MRW6|Q9H6R4-2	1.08 ± 0.049	1.03 ± 0.018	1.28 ± 0.027	1.31 ± 0.041	1.39 ± 0.15	1.72 ± 0.15
UniProt Q9NUL5	0.948 ± 0.041	0.972 ± 0.048	0.921 ± 0.029	0.921 ± 0.057	0.908 ± 0.025	0.924 ± 0.035
UniProt Q9HCM7	1.71 ± 0.25	1.84 ± 0.31	2.2 ± 0.52	2.13 ± 0.52	2.62 ± 0.69	2.78 ± 0.79
UniProt Q9NVX7-2|A0A075B6T4|Q9NVX7	1 ± 0.072	1.02 ± 0.066	1 ± 0.11	0.957 ± 0.095	1.05 ± 0.065	0.975 ± 0.036
UniProt Q96GN5|Q96GN5-4|Q96GN5-2	1.09 ± 0.19	1.16 ± 0.23	1.23 ± 0.36	1.29 ± 0.35	1.34 ± 0.41	1.42 ± 0.57
TGS1 (UniProt Q96RS0)	0.969 ± 0.087	0.995 ± 0.067	1.03 ± 0.035	1.05 ± 0.054	1.03 ± 0.069	1.1 ± 0.026
ATP13A1 (UniProt Q9HD20)	1.01 ± 0.1	1 ± 0.06	1.01 ± 0.064	0.951 ± 0.086	1 ± 0.041	0.978 ± 0.03
UniProt Q96B36|Q96B36-3	0.861 ± 0.098	0.826 ± 0.085	0.765 ± 0.029	0.826 ± 0.091	0.747 ± 0.071	0.693 ± 0.12
UniProt Q96HN2-2|Q96HN2	0.919 ± 0.042	0.934 ± 0.051	0.898 ± 0.025	0.939 ± 0.052	0.911 ± 0.017	0.934 ± 0.01
DHRS4 (UniProt Q9BTZ2)	0.9895 ± 0.0086	0.987 ± 0.019	0.989 ± 0.043	0.956 ± 0.028	0.968 ± 0.035	0.988 ± 0.018
